Experiment [1] is described as follows: Primary qHTS for inhibitors of nuclear receptor binding SET domain protein 2 (NSD2) in an isogenic RCH-ACV NSD2 p.E1099K mutant (9B) (AID 1645876). Note: nearly all actives have a fitted effect of over 70% in size. Note: potency is the fitted concentration of half-maximal effect. In general terms: Quantitative high-throughput screening tests each substance at several concentrations.
Experiment [2] in a line: Primary qHTS for inhibitors of nuclear receptor binding SET domain protein 2 (NSD2) in an RCH-ACV wild type WT cells (2C) (AID 1645877). Note: nearly all actives have a fitted effect of over 70% in size. Note: potency is the fitted concentration of half-maximal effect.
A short description of experiment [3]: Viability counterscreen for antagonist of constitutive androstane receptor (CAR) against the NCATS DSHEA and TCM libraries (AID 1794837).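 Note: compound exposure lasted 24 h before viability reading; 0% is about no effect.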 In short, it runs like this: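 Viability was measured by CellTiter-Fluor fluorescence (405/540 nm, 1 hr) in HepG2-CYP2B6-hCAR cells. Cells were co-treated 24 hr with 48 uM CITCO (final), antagonist mode, and test substances.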
Background: A counterscreen serves to expose hits that act by an unwanted route or on another target.

Experiment [4] in a line: Viability counterscreen for agonist of constitutive androstane receptor (CAR) against the NCATS DSHEA and TCM libraries (AID 1794838).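 Note: cells exposed to compound for 24 h; 0% is about no effect.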 In a few lines:
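Cell viability, from CellTiter-Fluor fluorescence (405/540 nm), was scored after a 24 h, 37C exposure of HepG2 cells carrying CYP2B6 reporter and hCAR to test substances in presence of 0.75 uM PK11195.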

In experiment [5] the target is Nuclear receptor subfamily 1 group I member 3 (Homo sapiens) (UniProt Q14994). Kind of experiment: Primary qHTS for agonist of constitutive androstane receptor (CAR) against the NCATS DSHEA and TCM libraries (AID 1794839).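 Note: HepG2 cells expressing human CAR with a CYP2B6 reporter plus PK11195 antagonist; luciferase reporter luminescence read with ONE-Glo; 0% is about no effect.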 In short, it runs like this:
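Agonist mode in presence of hCAR antagonist PK11195 (0.75 µM final): test substances, 24 h, 37 °C, on HepG2-CYP2B6-hCAR cells. Same-well readouts: fluorescence viability, then ONE-Glo luminescence; CITCO as reference agonist.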

The nature of experiment [6]: HepG2 viability counterscreen (readout 2: ATP content) against the NCATS DSHEA and TCM libraries (AID 1794840).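 Note: HepG2 cells exposed to substances for about 24 h; 0% is about no effect.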 In a few lines: (§1)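 Readout 1: cellular protease activity, GF-AFC substrate (25 uM final, 30 min, fluorescence 380/510 nm). Readout 2: ATP content by CellTiter-Glo luminescence after 30 min at RT. Both follow ~24 h exposure of HepG2 cells (1,000/well) to substances.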

The nature of experiment [7]: HepG2 viability counterscreen (readout 1: protease activity) against the NCATS DSHEA and TCM libraries (AID 1794841).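 Note: cells exposed to compounds for about 24 h before the protease read; 0% is about no effect.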 In short, it runs like this: as §1
Experiment [8] can be described thus: NCATS anti-infectives library activity on HEK293 viability as a counter-qHTS vs the C. elegans viability qHTS (AID 1745854).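 Note: HEK293 cells exposed to compounds for 24 hr before the viability read; % is set by controls: 0 for no effect and ±100 for the full control effect.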 In a few lines: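 Counter-screen for cytotoxicity: HEK293, 24 hr, 37C, compounds up to 41.7 uM final (a dilution series, 1:5). Readout CellTiter-Glo luminescence, 10 min RT. Digitonin control, 83.3 uM final.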
Experiment [9] addresses Catechol O-methyltransferase (Homo sapiens) (UniProt P21964). Kind of experiment: Confirmatory Screen for Target Class Profiling of Small Molecule Inhibitors of Methyltransferases (AID 1745852). For activity change, negative = inhibition: % is set by controls: 0 for no effect and ±100 for the full control effect. As to conditions: MTase-Glo luminescence, SAH detection, recombinant enzyme; measured here: COMT max response; stronger effect = lower value.
Experiment [10] has as its target Guanidinoacetate N-methyltransferase (Homo sapiens) (UniProt Q14353). The experiment is described as above. As to conditions: MTase-Glo luminescence, SAH detection, recombinant enzyme; at 57.3 µM (top of the series).
Experiment [11] deals with Nicotinamide N-methyltransferase (Homo sapiens) (UniProt P40261). The experiment is described as above. As to conditions: MTase-Glo luminescence, SAH detection, recombinant enzyme; measured here: NNMT max response; stronger effect = lower value.
Sequence of Nicotinamide N-methyltransferase (Homo sapiens) (P40261 whole entry, looked up): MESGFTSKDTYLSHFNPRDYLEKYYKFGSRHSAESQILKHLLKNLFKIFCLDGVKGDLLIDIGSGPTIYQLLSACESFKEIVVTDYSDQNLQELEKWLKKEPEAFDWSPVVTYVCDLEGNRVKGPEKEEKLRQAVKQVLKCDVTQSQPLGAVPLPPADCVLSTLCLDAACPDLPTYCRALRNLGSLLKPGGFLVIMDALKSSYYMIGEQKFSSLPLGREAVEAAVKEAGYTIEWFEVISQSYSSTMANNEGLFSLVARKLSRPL
The target of experiment [12] is Phenylethanolamine N-methyltransferase (Homo sapiens) (UniProt P11086). The experiment is described as above. The settings on record: MTase-Glo luminescence, SAH detection, recombinant enzyme; measured here: PNMT max response; stronger effect = lower value.
Sequence of Phenylethanolamine N-methyltransferase (Homo sapiens) (P11086 whole entry, looked up): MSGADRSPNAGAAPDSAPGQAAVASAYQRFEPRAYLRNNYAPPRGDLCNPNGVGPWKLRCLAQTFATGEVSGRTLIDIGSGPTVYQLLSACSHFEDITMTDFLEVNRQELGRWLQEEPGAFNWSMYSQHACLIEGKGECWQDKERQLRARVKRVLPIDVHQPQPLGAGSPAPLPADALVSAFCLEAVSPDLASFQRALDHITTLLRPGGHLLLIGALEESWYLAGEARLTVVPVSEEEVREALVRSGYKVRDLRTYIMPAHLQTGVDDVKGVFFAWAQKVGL
The target in experiment [13] is Rap guanine nucleotide exchange factor 3 (Homo sapiens) (UniProt O95398). Kind of experiment: Confirmatory qHTS for agonist of cAMP-regulated guanine nucleotide exchange factor 3 (EPAC1) (AID 1645881).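 Note: EPAC1 catalysed release of BODIPY-GDP from Rap1B seen as fluorescence loss; 100% = effect of cAMP agonist control; nearly all actives have a fitted effect of over 75% in size.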
Sequence of Rap guanine nucleotide exchange factor 3 (Homo sapiens) (O95398 whole entry, looked up): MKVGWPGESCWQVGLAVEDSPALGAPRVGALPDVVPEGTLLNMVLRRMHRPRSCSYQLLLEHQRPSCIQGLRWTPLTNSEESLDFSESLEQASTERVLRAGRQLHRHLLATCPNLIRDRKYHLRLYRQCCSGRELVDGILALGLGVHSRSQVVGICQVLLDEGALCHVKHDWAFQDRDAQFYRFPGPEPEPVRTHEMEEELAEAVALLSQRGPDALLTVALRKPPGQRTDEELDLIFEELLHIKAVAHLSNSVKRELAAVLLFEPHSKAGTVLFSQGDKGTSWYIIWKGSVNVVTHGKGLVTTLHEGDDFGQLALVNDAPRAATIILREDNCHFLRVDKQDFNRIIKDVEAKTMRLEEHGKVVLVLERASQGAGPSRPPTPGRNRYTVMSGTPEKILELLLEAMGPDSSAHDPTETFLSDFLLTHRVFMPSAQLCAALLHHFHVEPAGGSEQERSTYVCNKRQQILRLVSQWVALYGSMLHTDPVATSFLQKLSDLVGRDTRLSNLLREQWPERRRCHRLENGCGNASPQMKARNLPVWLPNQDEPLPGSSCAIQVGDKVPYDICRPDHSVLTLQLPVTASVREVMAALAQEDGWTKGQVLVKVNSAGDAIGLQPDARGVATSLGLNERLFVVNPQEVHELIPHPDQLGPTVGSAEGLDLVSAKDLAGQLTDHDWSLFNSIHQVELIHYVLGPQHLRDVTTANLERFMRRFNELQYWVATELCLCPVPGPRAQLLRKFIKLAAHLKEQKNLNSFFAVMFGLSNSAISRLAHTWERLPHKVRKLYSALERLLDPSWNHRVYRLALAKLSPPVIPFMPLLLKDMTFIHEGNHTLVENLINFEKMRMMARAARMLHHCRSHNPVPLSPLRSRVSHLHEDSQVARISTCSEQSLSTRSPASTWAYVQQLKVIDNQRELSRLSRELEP
The target in experiment [14] is Rap guanine nucleotide exchange factor 4 (Homo sapiens) (UniProt Q8WZA2). Kind of experiment: Confirmatory qHTS for agonist of cAMP-regulated guanine nucleotide exchange factor 4 (EPAC2) (AID 1645884).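 Note: nucleotide exchange releases bodipy-GDP from Rap1 and this lowers its fluorescence; % is set by controls: 0 for no effect and ±100 for the full control effect; nearly all actives have a fitted effect of over 65% in size.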
Sequence of Rap guanine nucleotide exchange factor 4 (Homo sapiens) (Q8WZA2 whole entry, looked up): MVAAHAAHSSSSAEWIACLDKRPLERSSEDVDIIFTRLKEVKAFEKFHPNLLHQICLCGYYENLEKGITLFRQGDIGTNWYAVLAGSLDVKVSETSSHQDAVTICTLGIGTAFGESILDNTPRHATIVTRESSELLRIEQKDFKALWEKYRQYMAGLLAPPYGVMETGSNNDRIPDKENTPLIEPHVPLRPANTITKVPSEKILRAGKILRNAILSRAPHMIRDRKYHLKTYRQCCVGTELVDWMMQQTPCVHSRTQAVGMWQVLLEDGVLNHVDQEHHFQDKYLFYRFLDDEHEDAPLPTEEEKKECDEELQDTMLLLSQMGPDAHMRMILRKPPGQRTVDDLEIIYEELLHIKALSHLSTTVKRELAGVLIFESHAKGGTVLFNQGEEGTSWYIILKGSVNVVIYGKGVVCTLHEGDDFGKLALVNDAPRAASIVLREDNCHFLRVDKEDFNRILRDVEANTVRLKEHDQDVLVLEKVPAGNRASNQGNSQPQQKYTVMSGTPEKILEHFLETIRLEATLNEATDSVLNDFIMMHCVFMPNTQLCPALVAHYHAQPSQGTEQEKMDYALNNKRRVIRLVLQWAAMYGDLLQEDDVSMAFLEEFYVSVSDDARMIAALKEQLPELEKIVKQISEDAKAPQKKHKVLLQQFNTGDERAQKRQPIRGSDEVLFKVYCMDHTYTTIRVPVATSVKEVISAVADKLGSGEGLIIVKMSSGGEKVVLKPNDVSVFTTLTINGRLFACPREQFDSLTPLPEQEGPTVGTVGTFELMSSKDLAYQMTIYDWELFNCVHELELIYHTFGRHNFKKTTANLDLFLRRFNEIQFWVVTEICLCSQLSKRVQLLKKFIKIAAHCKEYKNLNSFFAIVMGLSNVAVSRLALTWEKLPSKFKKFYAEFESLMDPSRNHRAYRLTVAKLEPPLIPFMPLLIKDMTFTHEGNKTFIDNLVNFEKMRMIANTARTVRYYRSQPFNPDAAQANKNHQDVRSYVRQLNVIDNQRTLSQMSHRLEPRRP
The target is the same in experiment [15]. Kind of experiment: Confirmatory qHTS for antagonist of cAMP-regulated guanine nucleotide exchange factor 4 (EPAC2) (AID 1645885). Note: potency is the fitted concentration of half-maximal effect; nearly all actives have a fitted effect of over 25% in size.
For experiment [16], the target named is Metallo-beta-lactamase type 2 (Klebsiella pneumoniae) (UniProt C7C422). The experiment in a line: qHTS to identify inhibitors of the New Delhi Metallo-beta-lactamase (NDM): assay validation screen against the NCATS LOPAC Collection (AID 1794843).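 Note: nitrocefin turnover by NDM-1 measured as 485 nm absorbance at plateau; % is set by controls: 0 for no effect and ±100 for the full control effect.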 In a few lines:
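NDM-1 at 2 nM final in 50 mM HEPES pH 7.0, 1 uM ZnSO4, 0.01% Tween20, preincubated with LOPAC compounds pinned in DMSO; 50 uM nitrocefin (stock) added. Hydrolysis read as absorbance at 485 nm in the plateau phase.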

The results in this text go back to PubChem BioAssay (NCATS).

Where “and” joins values, the source holds several entries; their conditions need not be identical. Equal entries are not always repeated. Results filed as inconclusive are left out. Calls of active or inactive are those of the source. Calls come from the whole dose curve; as a rule, active = well fitted curve in the direction sought with a large enough effect; inconclusive = small, poorly fitted or top-dose-only effect, or another doubt; inactive = no such curve, though single readings can be large; an effect the other way counts as inactive or inconclusive. Where a SMILES comes first, the peptide text is derived from it. [ ]: non-standard residue; d: D form. pGlu = O=C1CC[C@@H](C(=O)O)N1

Sequence of Catechol O-methyltransferase (Homo sapiens) (P21964 whole entry, looked up): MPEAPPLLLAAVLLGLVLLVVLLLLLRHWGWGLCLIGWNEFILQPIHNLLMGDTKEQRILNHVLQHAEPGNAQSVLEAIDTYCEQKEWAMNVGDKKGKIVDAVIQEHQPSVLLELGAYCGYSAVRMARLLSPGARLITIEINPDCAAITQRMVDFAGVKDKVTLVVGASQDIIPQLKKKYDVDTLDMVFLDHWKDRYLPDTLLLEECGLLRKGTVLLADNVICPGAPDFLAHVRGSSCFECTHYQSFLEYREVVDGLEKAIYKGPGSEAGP
Sequence of Metallo-beta-lactamase type 2 (Klebsiella pneumoniae) (C7C422 whole entry, looked up): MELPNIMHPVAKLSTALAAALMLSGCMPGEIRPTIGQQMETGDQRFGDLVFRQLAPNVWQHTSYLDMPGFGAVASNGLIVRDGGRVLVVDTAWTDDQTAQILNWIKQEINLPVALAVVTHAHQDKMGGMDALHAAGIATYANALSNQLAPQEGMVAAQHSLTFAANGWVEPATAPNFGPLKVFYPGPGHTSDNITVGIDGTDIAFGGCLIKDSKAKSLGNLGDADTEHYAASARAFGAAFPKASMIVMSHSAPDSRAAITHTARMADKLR
Sequence of Nuclear receptor subfamily 1 group I member 3 (Homo sapiens) (Q14994 whole entry, looked up): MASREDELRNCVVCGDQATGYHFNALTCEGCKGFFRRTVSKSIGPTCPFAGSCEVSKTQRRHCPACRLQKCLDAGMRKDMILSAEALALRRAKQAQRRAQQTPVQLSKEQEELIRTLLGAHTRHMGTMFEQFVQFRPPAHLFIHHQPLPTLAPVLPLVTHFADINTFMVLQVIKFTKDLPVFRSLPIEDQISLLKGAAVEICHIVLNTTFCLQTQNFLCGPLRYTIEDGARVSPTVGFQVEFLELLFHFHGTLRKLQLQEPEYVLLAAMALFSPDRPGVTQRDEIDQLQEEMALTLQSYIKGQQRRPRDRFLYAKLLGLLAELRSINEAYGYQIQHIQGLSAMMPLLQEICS

In the case of `CCCCCC1Nc2cc(C(F)(F)F)c(S(N)(=O)=O)cc2S(=O)(=O)N1` (stereo unspecified), the Potency result in [1] and in experiment [2] was “inactive” throughout.
As to `CCOC(=O)C(=O)CCc1ccccc1`, the Potency result in experiment [1] and in [2] was “inactive” in each case.
As for `CCN(CC)CCN`, the Potency entry in [1] and in [2] was “inactive” throughout.
`CC(C)(C)c1nnc(NS(=O)(=O)c2ccccc2)s1`: the Potency result in [1] and in experiment [2] was “inactive” each time.
For `Cc1nc(N)nc(N)c1-c1ccc(Cl)c(Cl)c1`, the Potency was 266 nM (active) in experiment [1] and 0.299 µM (active) in [2].
In the case of `CCCCC/C=C\C/C=C\CCCCCCCC(=O)NC(C)c1ccccc1` (stereo unspecified), the Potency in experiment [2] was 16.8 µM (active).
On the same count and under the same terms, the result for `COc1cc2c(cc1OC)C(=O)CC2` reads “inactive”.
As to `O=C(O)CCCC[C@@H]1SC[C@@H]2NC(=O)N[C@@H]21`, the Potency result in experiment [1] and in experiment [2] was “inactive” each time. Also, the outcome in experiment [3], in experiment [4], in [5], in experiment [6] and in experiment [7] was “inactive” throughout.
On to `C[C@H]1C[C@H](O)c2ccsc2S1(=O)=O`, for which the Potency entry in experiment [2] is “inactive”.
With `O=C(O)/C=C(\CC(=O)O)C(=O)O`, the Potency entry in experiment [2] is “inactive”.
For `OCCc1ccccc1`, the Potency result in experiment [1], in experiment [2] and in experiment [8] was “inactive” in each case.
Take `CN(C)CCOC1=Cc2ccccc2Sc2ccc(Cl)cc21`: in [2], the Potency is 16.8 µM (active).
In the case of `CCNC(=O)[C@@H]1CCCN1C(=O)[C@H](CCCN=C(N)N)NC(=O)[C@H](CC(C)C)NC(=O)CNC(=O)[C@H](Cc1ccc(O)cc1)NC(=O)[C@H](CO)NC(=O)[C@H](Cc1c[nH]c2ccccc12)NC(=O)[C@H](Cc1cnc[nH]1)NC(=O)[C@@H]1CCC(=O)N1` ([pGlu]HWSYGLRP-NHEt), in experiment [2], the Potency entry was “inactive”.
In the case of `Nc1c(NC/C=C\COc2cc(CN3CCCCC3)ccn2)c(=O)c1=O`, the Potency result in experiment [1] and in experiment [2] was “inactive” each time. Further, the activity in experiment [9] was -6.1%; in experiment [11] it was -13.9%; in [12] it was -8.61%. Moreover, the activity change, negative = inhibition in experiment [10] was 2.26%.
For the molecule `COC(=O)C1=C(C)NC(COC(N)=O)=C(C(=O)OC(C)C)C1c1cccc(Cl)c1Cl` (stereo unspecified), the Potency in experiment [1] was 18800 nM (active); in [2], 11.9 µM (active); in [15] it was 44.1 µM (active). The Potency entry in experiment [13] and in experiment [14] was “inactive” in each case.
Turning to `CC(C)N(CCC(=O)c1ccc2ccccc2c1)Cc1ccccc1`, the Potency in [1] was 6.61 µM (active) and 8.2 µM (active); in experiment [2], 5.25 µM (active) and 11.6 µM (active). Besides, the activity is 3.44% in [9], -17.4% in experiment [11] and 4.13% in [12]. For the same molecule, in experiment [10], the activity change, negative = inhibition stood at 9.33%. Also, the outcome in [16] was “inactive”.
Take `CCN(CC)CC(=O)OCC(=O)[C@@]1(O)CC[C@H]2[C@@H]3CCC4=CC(=O)CC[C@]4(C)[C@H]3[C@@H](O)C[C@@]21C`: the Potency in [2] was 0.0944 µM (active).
Consider `CN(C)CCOC(c1ccccc1)c1ccc(Br)cc1` (stereo unspecified), for which the Potency in experiment [2] is 23.7 µM (active).
